The record followed here is PubChem BioAssay.

Assay [1] in a line: growth inhibition of DIPG cells – cell-based, MIPE5.0 library, qHTS (AID 1347068; cut-off not given, nearly all actives have IC50 up to about 30 µM). Particulars: SU-DIPG-XXV viability.
The nature of assay [2]: growth inhibition, single agent or in combination, cell-based, chromothripsis tumors, cisplatin or BGB combos (AID 1671449).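 Also: cells exposed for 96 hours; 0% = vehicle DMSO and 100% = killing by high DMSO.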 To be noted: LFS_MB_P medulloblastoma cells.
The nature of assay [3]: growth inhibition, single agent and combos, cell-based, chromothripsis tumors, cisplatin or BGB combos (AID 1671450).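 Also: cells exposed to compound for four days; 0% = vehicle DMSO and 100% = cell killing by high DMSO.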 To be noted: HDN33 neuroblastoma cells, stronger effect = higher value.
Assay [4] is described as follows: growth inhibition, single agents and combos, ICB984, cell-based, cisplatin or BGB combos, synergistic combos for chromothripsis tumors (AID 1671451; call rule not given here;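 also: cells exposed for 96 hours before readout; 0% = vehicle DMSO and 100% = killing by high DMSO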). To be noted: ICB984 medulloblastoma cells, drug combinations, stronger effect = higher value.
The nature of assay [5]: growth inhibition, single agents and combos, LFS_MB_1R, cell-based, cisplatin or BGB combos, synergistic combos for chromothripsis tumors (AID 1671452).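 Also: cells exposed for 96 hours before readout.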 Particulars: LFS_MB_1R medulloblastoma cells, stronger effect = higher value.
The nature of assay [6]: growth inhibition, single agents and combos, HTB85, cell-based, BGB or cisplatin IC20 combos, synergistic combos for chromothripsis tumors (AID 1671453).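 Also: cells exposed for 96 hours before readout; 0% = vehicle DMSO and 100% = high DMSO killing control.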 Particulars: HTB85 osteosarcoma cells, drug combinations, stronger effect = higher value.
Assay [7] is described as follows: growth inhibition, single agents and combos, CRL2098, cell-based, BGB or cisplatin IC20 combos, synergistic combos for chromothripsis tumors (AID 1671454).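 Also: cells exposed for 96 h before readout; 0% = vehicle DMSO and 100% = killing by high DMSO.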 Particulars: CRL2098 osteosarcoma cells, drug combinations, stronger effect = higher value.
A short description of assay [8]: growth inhibition, single agents and combos, HD-MB03, cell-based, BGB or cisplatin IC20 combos, synergistic combos for chromothripsis tumors (AID 1671455; in the data active = inhibition above about 83%;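 also: 0% = vehicle DMSO and 100% = high DMSO as cytotoxic control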). To be noted: HD-MB03 medulloblastoma cells, stronger effect = higher value.
Assay [9] is described as follows: growth inhibition, single agents and combos, UWB1.289, cell-based, BGB or cisplatin combos, synergistic combos for chromothripsis tumors (AID 1671456).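 Also: cells exposed to compound for four days; 0% = vehicle DMSO and 100% = killing by high DMSO.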 To be noted: UWB1.289 ovarian carcinoma cells, stronger effect = higher value.
Assay [10] can be described thus: growth inhibition, single agents and combos, LFS_MB_2R, cell-based, cisplatin combos, synergistic combos for chromothripsis tumors (AID 1671457).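 Also: cells exposed to compound for four days before readout.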 To be noted: LFS_MB_2R medulloblastoma cells, stronger effect = higher value.
The nature of assay [11]: growth inhibition, MDA-MB-436, cell-based, BGB or cisplatin combos, synergistic combos for chromothripsis tumors (AID 1671458; call rule not given here;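 also: cells exposed for 96 hours; 0% = vehicle DMSO and 100% = killing by high DMSO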). Particulars: MDA-MB-436 breast carcinoma growth inhibition, drug combinations, stronger effect = higher value.
Assay [12] in a line: UWB1.289_BRCA1 ovarian cancer growth, cell-based, BGB or cisplatin combinations (AID 1671459). Particulars: UWB1.289 BRCA1 ovarian carcinoma, drug combinations, stronger effect = higher value.
The nature of assay [13]: drug combination toxicity in non-malignant astrocytes – cell-based, BGB or cisplatin IC20 combos, cytotoxicity control for chromothriptic childhood tumor combination screen (AID 1671460).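 Also: cells exposed to compounds for 96 hours before viability readout; 0% = vehicle and 100% = killing control.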 Particulars: Human astrocytes, viability inhibition, drug combinations, at 0.5 µM, stronger effect = higher value.
A short description of assay [14]: BT084 cell growth, single and combined drugs, ICGC_MB145, cisplatin and BGB IC40 combos (AID 1671461).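 Also: cells exposed to drugs for 96 hours; 0% = vehicle DMSO and 100% = high DMSO full killing control.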 Particulars: BT084 medulloblastoma cells, drug combinations, stronger effect = higher value.
Assay [15] is described as follows: RCMB18 cell growth, single agent and combined, cisplatin and BGB IC40 combos (AID 1671462).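 Also: cells exposed to compound for four days.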 To be noted: RCMB18 medulloblastoma cells, stronger effect = higher value.
A short description of assay [16]: CRL1545 cell growth, single agent and combined, cisplatin and BGB IC20 combos (AID 1671464).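 Also: cells exposed to compound for 96 hours before readout; 0% = vehicle DMSO and 100% = high DMSO killing control.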 To be noted: CRL1545 osteosarcoma cells, stronger effect = higher value.
The nature of assay [17]: viability loss with induced miR-34 in A549 – imaging, A549 dox-inducible miR-34, nuclei and caspase counts, primary screen (AID 1347080;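 active = compounds whose cell count with miR-34 switched on is under 0.7 times the count with it off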). To be noted: A549 miR-34 inducible, Hoechst nuclei count, 48 h.
Setting [18] is: measured here: combination with BGB IC40, at 0.05 µM.
Setting [19] is: measured here: with BGB IC20 combination, at 0.5 µM.
[20] abbreviates: measured here: with cisplatin IC20 combination, at 0.5 µM.
The mark [21] stands for this setting: measured here: combination with cisplatin, at 0.5 µM.
The mark [22] stands for this setting: measured here: combination with cisplatin, at 5 µM.
Setting [23] is: stronger effect = lower value, cell number ratio, induced over uninduced.
Setting [24] is: measured here: relative caspase fold change +Dox/-Dox.

Structures are written as SMILES. Several values for one entry are separate records, joined by “and”; a condition that tells them apart may be missing. Equal entries are not always repeated. Results filed as inconclusive are left out. Activity calls are given as the source filed them. Rule as the data show it, unless noted: active = inhibition above about 80%; inactive = the rest.

As to `CS(=O)(=O)c1ccc(-c2nnc(/C=C/c3nnc(-c4ccc(C#N)cc4)o3)n2-c2ccccc2Cl)nc1`, the molecule was called inactive in assay [1]. Also, the inhibition in assay [2] (at 0.5 µM, stronger effect = higher value) is 1.48% (inactive); in assay [2] (measured here: combination with BGB IC20, at 0.005 µM) it was 2.99%; in assay [2] (measured here: combination with BGB IC40, at 0.005 µM), 6.48%; in [2] (setting [18]), 30.7%; in assay [2] (measured here: combination with cisplatin, at 0.5 µM, stronger effect = higher value), -5.01%; in assay [2] (measured here: combination with cisplatin, at 5 µM, stronger effect = higher value), -36.6%. The inhibition in [3] (BGB combo, at 5 µM) was 21%; in assay [3] (at 0.5 µM), 30.9% (inactive); in [3] (cisplatin combo, at 5 µM), 23.5%; in [3] (setting [19]), 33.7%; in [3] (setting [20]), 23.2%; in assay [3] (single agent, at 5 µM), 31.3%. For the same molecule, the inhibition is -3.28% in assay [4] (BGB IC20 combo, at 0.005 µM); -14.7% in assay [4] (BGB IC40 combo, at 0.005 µM); -5.67% in assay [4] (BGB IC40 combo, at 0.05 µM); -26.5% (inactive) in assay [4] (at 0.5 µM); -9.85% in assay [4] (cisplatin combo, at 0.05 µM); -33.8% in [4] (cisplatin combo, at 0.5 µM). In addition, the inhibition in assay [4] (cisplatin combo, at 5 µM) is -19.1%; in assay [4] (measured here: 5 uM single agent, at 5 µM), -5.85%; in [5] (at 0.5 µM), -3.64% (inactive); in assay [5] (setting [18]), 0.706%; in assay [5] (setting [21]), -21.2%; in [5] (setting [22]), -35.8%. The inhibition is 15.7% (inactive) in assay [6] (at 0.5 µM); 7.63% in assay [6] (measured here: with BGB IC20, at 0.5 µM); -0.396% in [6] (measured here: with BGB IC20, at 5 µM); 4.78% in assay [6] (measured here: with cisplatin IC20, at 0.5 µM); 9.69% in assay [6] (measured here: with cisplatin IC20, at 5 µM); 38.8% in assay [6] (single agent, at 5 µM). Also, the inhibition in assay [7] (at 0.5 µM) is 7.89% (inactive); in assay [7] (measured here: combination with BGB at IC20, at 0.5 µM), 3.4%; in assay [7] (measured here: combination with cisplatin at IC20, at 0.5 µM), 15.6%; in [8] (at 0.5 µM) it was 11.5% (inactive); in [8] (measured here: combo with BGB at IC20, at 0.5 µM), 0.481%; in [8] (measured here: combo with cisplatin at IC20, at 0.5 µM), 19.9%. Besides, the inhibition in [9] (at 0.5 µM) was 15.3% (inactive); in [9] (measured here: inhibition with BGB combination, at 0.05 µM), 0.045%; in [9] (measured here: inhibition with cisplatin combination, at 0.05 µM), 15.1%; in assay [10] (at 0.5 µM) it was -0.5% (inactive); in [10] (setting [21]), 14.1%; in assay [10] (setting [22]), -1.82%. In addition, the inhibition in assay [11] (at 0.5 µM) was 7.83% (inactive); in assay [11] (measured here: BGB combination, at 0.5 µM), -1.04%; in [11] (measured here: BGB combination, at 5 µM) it was -5.11%; in [11] (measured here: cisplatin combination, at 0.5 µM), 9.17%; in assay [11] (measured here: cisplatin combination, at 5 µM), 11.5%; in [12] (BGB combination, concentration series, at 5 µM), 22.9%. Also, the inhibition in assay [12] (at 0.5 µM) was 12.5% (inactive); in [12] (cisplatin combination, concentration series, at 5 µM) it was 17.8%; in assay [13], 40.8% (inactive); in assay [13] (measured here: combo with BGB IC20) it was 29.7%; in assay [13] (measured here: combo with cisplatin IC20), 52.2%; in assay [14] (at 0.5 µM), -12.2% (inactive). Further, the inhibition in assay [14] (cisplatin combination, at 0.5 µM) is 3.06%; in assay [14] (cisplatin combination, at 5 µM), 6.23%; in [14] (measured here: BGB IC40 combination 0.05 uM, at 0.05 µM), -3.22%; in [14] (single agent, at 5 µM) it was -30%; in assay [15] (at 0.5 µM), 3.73% (inactive); in [15] (cisplatin combo, at 5 µM), 7.03%. Also, the inhibition in assay [15] (measured here: BGB IC40 combination, at 0.05 µM) was -6.83%; in [15] (setting [21]), 19.3%; in assay [15] (single agent, at 5 µM), -0.278%; in [16] (at 0.5 µM) it was -40.3% (inactive); in assay [16] (setting [19]), -43.6%; in assay [16] (setting [20]), -38.6%. Also, the inhibition in assay [16] (single agent, at 0.05 µM) was -1.31%; in assay [16] (single agent, at 5 µM) it was -32.2%.

As for `C=CC(=O)N1CCC(CNc2ncnc(N)c2-c2ccc(Oc3ccccc3)cc2)CC1`, in assay [1], the outcome was inactive.

Regarding `Cc1ccc(Nc2cc(N[C@@H]3CCCC[C@@H]3N)nnc2C(N)=O)nc1C`, the result in [1] was inactive.

On to `CCCc1cc(C(=O)c2ccc(-c3ccccc3)cc2)ccc1OCCCN1CCCc2c(OC(C)(C)C(=O)O)cccc21`, for which the fold change in assay [17] (setting [23]) is 0.856 (inactive); in assay [17] (setting [24]), 1.42. Moreover, the cell count in [17] (measured here: total cells with miR-34 induction, stronger effect = lower value) worked out at 5600; in assay [17] (measured here: total cells without miR-34 induction), 6540.

Take `COc1ccc(-c2c(C)nn3c(NCCN4CCOCC4)cc(C)nc23)cc1OC`: the molecule was classed as inactive in [1].

With `CC=CCC(C)C(O)C1C(=O)NC(CC)C(=O)N(C)CC(=O)N(C)C(CC(C)C)C(=O)NC(C(C)C)C(=O)N(C)C(CC(C)C)C(=O)NC(C)C(=O)NC(C)C(=O)N(C)C(CC(C)C)C(=O)N(C)C(CC(C)C)C(=O)N(C)C(C(C)C)C(=O)N1C` (stereo not drawn), the fold change is 1.07 (inactive) and 0.992 (inactive) in [17] (setting [23]); 0.343 and 1.41 in assay [17] (setting [24]).
